The nature of assay [1]: A CellTox Green Cytotoxicity Assay to monitor cytotoxicity in HEK293 cells - 40 hour (AID 1224871). Further: nearly all actives have a fitted effect of over 45% in size. Put shortly: (§1)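 Real-time, in one plate: 600 HEK293 cells/well with dead-cell DNA dye, pinned compound after 5 h, 37 C incubation over 40 h; viable cells give no appreciable fluorescence.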
The nature of assay [2]: qHTS RealTime-Glo MT Cell Viability Assay in HEK293 cells - 16 hour (AID 1224872). Further: nearly all actives have a fitted effect of over 50% in size. Further: potency means the concentration at half of the fitted maximal effect. Put shortly:
(§2)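 HEK293 cells seeded with NanoLuc/prosubstrate reagent, rested 5 h at 37 C, then dosed and kept at 37 C up to 40 h. Nonlytic real-time luminescence from viable cells read at 0, 8, 16, 24, 32 and 40 h.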

Assay [3] in a line: qHTS RealTime-Glo MT Cell Viability Assay in HepG2 cells - 8 hour (AID 1224873). Further: nearly all actives have a fitted effect of over 55% in size. The method, boiled down:
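Real-time viability: cells seeded at 600 per well together with NanoLuc and cell-permeant prosubstrate, compounds added after 5 h incubation. Luminescence tracked at 0, 8, 16, 24, 32 and 40 h of exposure.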
Background: In qHTS, concentration-response curves come from the screen itself.

A short description of assay [4]: qHTS RealTime-Glo MT Cell Viability Assay in HEK293 cells - 40 hour (AID 1224874). Further: nearly all actives have a fitted effect of over 50% in size. Further: potency means the concentration at half of the fitted maximal effect. As to conditions: RealTime-Glo luminescence; max response: hits give low values. The method, boiled down:
(§3)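 Kinetic, non-lysing viability readout. Seed HEK293 (600/well) with reagent, incubate 5 h at 37 C/5% CO2, pin 23 nL compound in DMSO, incubate at 37 C, read luminescence at 0, 8, 16, 24, 32, 40 h.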

Assay [5] is described as follows: A CellTox Green Cytotoxicity Assay to monitor cytotoxicity in HEK293 cells - 24 hour (AID 1224875). Further: series mostly up to about 77 µM; nearly all actives have a fitted effect of over 45% in size. The method, boiled down: as §1
A short description of assay [6]: A CellTox Green Cytotoxicity Assay to monitor cytotoxicity in HepG2 cells - 16 hour (AID 1224876). Further: nearly all actives have a fitted effect of over 45% in size. The method, boiled down: (§4)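 Cytotoxicity was tracked as dead-cell DNA fluorescence in HepG2 cells treated with test compounds at 37 C; each time-point value comes from one kinetic series spanning 0, 8, 16, 24, 32 and 40 h.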
Assay [7] in a line: qHTS RealTime-Glo MT Cell Viability Assay in HepG2 cells - 32 hour (AID 1224877). Further: nearly all actives have a fitted effect of over 55% in size. Put shortly:
(§5)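 HepG2 cells (600/well) were dispensed with RealTime-Glo reagents, incubated 5 h at 37 °C, then treated with compounds in DMSO for up to 40 h. Nonlytic NanoLuc luminescence reflecting viable cells was read at each stated time point.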

The nature of assay [8]: A CellTox Green Cytotoxicity Assay to monitor cytotoxicity in HepG2 cells - 24 hour (AID 1224878). Further: nearly all actives have a fitted effect of over 45% in size. Further: potency means the concentration at half of the fitted maximal effect. The method, boiled down:
as §4

Assay [9] is described as follows: A CellTox Green Cytotoxicity Assay to monitor cytotoxicity in HepG2 cells - 40 hour (AID 1224879). Further: nearly all actives have a fitted effect of over 40% in size. Further: potency means the concentration at half of the fitted maximal effect. Put shortly:
as §4

Assay [10] is described as follows: A CellTox Green Cytotoxicity Assay to monitor cytotoxicity in HEK293 cells - 32 hour (AID 1224881). Further: nearly all actives have a fitted effect of over 40% in size. Put shortly:
as §1

Assay [11] is described as follows: A CellTox Green Cytotoxicity Assay to monitor cytotoxicity in HepG2 cells - 0 hour (AID 1224882). Further: nearly all actives have a fitted effect of over 35% in size. Put shortly: as §4
Assay [12] in a line: A CellTox Green Cytotoxicity Assay to monitor cytotoxicity in HepG2 cells - 32 hour (AID 1224883). Further: nearly all actives have a fitted effect of over 50% in size. Further: potency means the concentration at half of the fitted maximal effect. Put shortly: as §4
Assay [13] can be described thus: A CellTox Green Cytotoxicity Assay to monitor cytotoxicity in HEK293 cells - 8 hour (AID 1224884). Further: nearly all actives have a fitted effect of over 35% in size. The method, boiled down: as §1
Assay [14] is described as follows: qHTS RealTime-Glo MT Cell Viability Assay in HepG2 cells - 16 hour (AID 1224885). Further: nearly all actives have a fitted effect of over 50% in size. The method, boiled down:
as §5

The nature of assay [15]: qHTS RealTime-Glo MT Cell Viability Assay in HEK293 cells - 24 hour (AID 1224886). Further: nearly all actives have a fitted effect of over 50% in size. Further: potency means the concentration at half of the fitted maximal effect. Put shortly: as §2
A short description of assay [16]: qHTS RealTime-Glo MT Cell Viability Assay in HEK293 cells - 8 hour (AID 1224887). Further: nearly all actives have a fitted effect of over 50% in size. Further: potency means the concentration at half of the fitted maximal effect. The method, boiled down:
as §3

The nature of assay [17]: qHTS RealTime-Glo MT Cell Viability Assay in HepG2 cells - 0 hour (AID 1224889). Further: nearly all actives have a fitted effect of over 50% in size. Put shortly:
as §5

Assay [18] is described as follows: A CellTox Green Cytotoxicity Assay to monitor cytotoxicity in HepG2 cells - 8 hour (AID 1224890). Further: nearly all actives have a fitted effect of over 45% in size. Put shortly: as §4
Assay [19] is described as follows: qHTS RealTime-Glo MT Cell Viability Assay in HEK293 cells - 0 hour (AID 1224880). The method, boiled down:
as §3

The nature of assay [20]: A CellTox Green Cytotoxicity Assay to monitor cytotoxicity in HEK293 cells - 16 hour (AID 1224888). Further: nearly all actives have a fitted effect of over 35% in size. The method, boiled down:
as §1

Consider 14 molecules from PubChem BioAssay (Tox21).

Values without a mark were called inactive. Records with an inconclusive call do not appear. Calls of active or inactive are those of the source. The call rests on the fitted dose curve; in most records, active means well fitted curve in the direction sought with a large enough effect in the repeat runs; inconclusive means weak or mixed curves; inactive means no such curve, though single readings can be large; an effect the other way counts as inactive or inconclusive.
On the % scale 0 is the no-effect control and ±100 the full control effect.

For `Nc1ccc([N+](=O)[O-])c(C(F)(F)F)c1`, the Potency entry in assay [1], in assay [2], in [3], in assay [5], in assay [6] and in assay [7] was “inactive” throughout. The Potency result in assay [8], in [9], in assay [10], in [11], in [12] and in assay [13] was “inactive” each time. The Potency result in assay [14], in assay [15], in assay [16], in assay [17] and in [18] was “inactive” each time. For the same molecule, the max response in [4] was -6.2%.

Take `O=C1OC(CN2CCOCC2)CN1/N=C/c1ccc([N+](=O)[O-])o1` (stereo not drawn): the Potency entry in assay [1], in assay [2], in assay [3], in [5], in [6] and in assay [7] was “inactive” throughout. In addition, the Potency entry in [8], in [9], in assay [19], in [10], in assay [12] and in assay [13] was “inactive” in each case. The Potency result in assay [14], in [15], in [20], in [17] and in [18] was “inactive” each time. For the same molecule, the max response in [4] was -0.929%.

With `CN(C)CCCN1c2ccccc2Sc2ccccc21`, the Potency entry in [1], in assay [2], in assay [3], in [5], in assay [7] and in assay [10] was “inactive” throughout. In addition, the Potency result in assay [11], in assay [13], in assay [14], in assay [15], in [20] and in assay [18] was “inactive” each time. Besides, in [4], the max response is -25.3%. Besides, the Potency in assay [8] is 26.8 µM (active); in assay [9] it was 23.9 µM (active); in [12] it was 23.9 µM (active).

In the case of `O=C(NCC1CN(c2ccc(N3CCOCC3=O)cc2)C(=O)O1)c1ccc(Cl)s1` (stereo not drawn), the Potency entry in assay [1], in assay [2], in [3], in assay [5], in assay [7] and in [19] was “inactive” in each case. In addition, the Potency entry in assay [10], in assay [13], in [14], in [15], in assay [16] and in assay [20] was “inactive” each time. In addition, in assay [17], the Potency result was “inactive”. Besides, in assay [4], the max response is -20.3%.

As to `COCCCN1CCC(NC(=O)c2cc(Cl)c(N)c3c2OCC3)CC1`, the Potency entry in [1], in assay [2], in [3], in assay [5], in assay [6] and in assay [7] was “inactive” throughout. In addition, the Potency result in assay [8], in assay [9], in [19], in assay [10], in [12] and in assay [13] was “inactive” in each case. Also, the Potency result in assay [14], in [15], in assay [16], in assay [20], in assay [17] and in [18] was “inactive” each time. In addition, the max response in [4] was -14%.

`NCc1ccccc1Sc1ccccc1CO`: the Potency entry in [1], in assay [2], in assay [3], in [5], in [6] and in assay [7] was “inactive” throughout. Moreover, the Potency entry in assay [8], in [9], in assay [19], in assay [10], in assay [12] and in assay [13] was “inactive” throughout. For the same molecule, the Potency entry in assay [14], in [15], in assay [16], in [20], in assay [17] and in [18] was “inactive” each time. Moreover, the max response in assay [4] is -17%.

Regarding `C[Si](C)(CCCN)O[Si](C)(C)CCCN`, the Potency result in [1], in assay [2], in assay [3], in assay [5], in assay [6] and in assay [7] was “inactive” throughout. The Potency result in assay [8], in assay [9], in assay [19], in assay [10], in assay [12] and in assay [13] was “inactive” throughout. Moreover, the Potency entry in [14], in [15], in assay [16], in assay [20], in assay [17] and in assay [18] was “inactive” each time. Also, in assay [4], the max response is -16%.

In the case of `CCOC(=O)Cc1cccc2ccccc12`, the Potency entry in assay [1], in [2], in [3], in assay [5], in assay [7] and in assay [19] was “inactive” each time. The Potency entry in assay [10], in [13], in assay [14], in assay [15], in [16] and in assay [20] was “inactive” each time. The max response in assay [4] was -4.39%. Also, the Potency in [9] was 21.9 µM (active).

`CCCCC/C=C\C/C=C\CCCCCCCC(=O)NC(C)c1ccccc1` (stereo not drawn): the Potency entry in assay [1], in [2], in assay [3], in assay [5], in [6] and in [7] was “inactive” each time. For the same molecule, the Potency entry in assay [8], in assay [9], in assay [19], in [10], in assay [12] and in assay [13] was “inactive” in each case. For the same molecule, the Potency result in [14], in assay [15], in assay [20], in [17] and in assay [18] was “inactive” throughout. Also, the max response in [4] is -16.2%.

In the case of `CC1=CC[C@H](C(C)C)C=C1`, the Potency entry in assay [1], in assay [2], in assay [3], in assay [5], in assay [6] and in assay [7] was “inactive” throughout. Also, the Potency entry in assay [8], in assay [9], in assay [19], in assay [10], in [12] and in assay [14] was “inactive” throughout. The Potency entry in [15], in assay [16], in assay [20], in [17] and in [18] was “inactive” in each case. In assay [4], the max response was -3.46%.

In the case of `COc1ccnc(CS(=O)c2nc3ccc(OC(F)F)cc3[nH]2)c1OC` (stereo not drawn), the Potency entry in [1], in [2], in [3], in [5], in [6] and in assay [7] was “inactive” in each case. For the same molecule, the Potency entry in assay [8], in assay [9], in assay [10], in assay [11], in [13] and in [14] was “inactive” throughout. Further, the Potency entry in assay [15], in [16], in [20], in assay [17] and in assay [18] was “inactive” throughout. For the same molecule, the max response in assay [4] was -16.2%.

As for `Nc1ccccc1S(=O)(=O)c1ccccc1`, the Potency result in assay [1], in assay [2], in assay [3], in [5], in [6] and in assay [7] was “inactive” throughout. The Potency entry in assay [8], in assay [9], in assay [19], in assay [10], in [12] and in assay [13] was “inactive” each time. Further, the Potency entry in [14], in assay [15], in [16], in assay [20], in assay [17] and in [18] was “inactive” throughout. The max response in assay [4] was -22.9%.

On to `CCCNCC(O)COc1ccccc1C(=O)CCc1ccccc1` (stereo not drawn), for which the Potency entry in assay [1], in assay [3], in assay [5], in assay [7], in assay [10] and in assay [11] was “inactive” each time. Besides, the Potency result in [13], in assay [14], in assay [20] and in [17] was “inactive” each time. In addition, the Potency in [2] was 2.13 µM (active); in assay [4], 2.39 µM (active); in assay [15] it was 2.13 µM (active); in assay [16], 2.13 µM (active).

Regarding `CCCCC1=NC2(CCCC2)C(=O)N1Cc1ccc(-c2ccccc2-c2nn[nH]n2)cc1`, the Potency result in [1], in assay [2], in [3], in [5], in assay [6] and in assay [7] was “inactive” throughout. Further, the Potency entry in assay [8], in [9], in [10], in [11], in [12] and in [13] was “inactive” each time. Also, the Potency result in assay [14], in [15], in assay [16], in [20], in [17] and in assay [18] was “inactive” throughout. Also, the max response in [4] was -1.18%.
